# Source: ChEMBL document CHEMBL1961873, “Compounds: GSK PKIS; Assays: Nanosyn kinase panel” (2012)
# Target: T1, Phosphatidylinositol 4,5-bisphosphate 3-kinase catalytic subunit delta isoform (Homo sapiens) (UniProt O00329)
# T1 sequence (whole entry): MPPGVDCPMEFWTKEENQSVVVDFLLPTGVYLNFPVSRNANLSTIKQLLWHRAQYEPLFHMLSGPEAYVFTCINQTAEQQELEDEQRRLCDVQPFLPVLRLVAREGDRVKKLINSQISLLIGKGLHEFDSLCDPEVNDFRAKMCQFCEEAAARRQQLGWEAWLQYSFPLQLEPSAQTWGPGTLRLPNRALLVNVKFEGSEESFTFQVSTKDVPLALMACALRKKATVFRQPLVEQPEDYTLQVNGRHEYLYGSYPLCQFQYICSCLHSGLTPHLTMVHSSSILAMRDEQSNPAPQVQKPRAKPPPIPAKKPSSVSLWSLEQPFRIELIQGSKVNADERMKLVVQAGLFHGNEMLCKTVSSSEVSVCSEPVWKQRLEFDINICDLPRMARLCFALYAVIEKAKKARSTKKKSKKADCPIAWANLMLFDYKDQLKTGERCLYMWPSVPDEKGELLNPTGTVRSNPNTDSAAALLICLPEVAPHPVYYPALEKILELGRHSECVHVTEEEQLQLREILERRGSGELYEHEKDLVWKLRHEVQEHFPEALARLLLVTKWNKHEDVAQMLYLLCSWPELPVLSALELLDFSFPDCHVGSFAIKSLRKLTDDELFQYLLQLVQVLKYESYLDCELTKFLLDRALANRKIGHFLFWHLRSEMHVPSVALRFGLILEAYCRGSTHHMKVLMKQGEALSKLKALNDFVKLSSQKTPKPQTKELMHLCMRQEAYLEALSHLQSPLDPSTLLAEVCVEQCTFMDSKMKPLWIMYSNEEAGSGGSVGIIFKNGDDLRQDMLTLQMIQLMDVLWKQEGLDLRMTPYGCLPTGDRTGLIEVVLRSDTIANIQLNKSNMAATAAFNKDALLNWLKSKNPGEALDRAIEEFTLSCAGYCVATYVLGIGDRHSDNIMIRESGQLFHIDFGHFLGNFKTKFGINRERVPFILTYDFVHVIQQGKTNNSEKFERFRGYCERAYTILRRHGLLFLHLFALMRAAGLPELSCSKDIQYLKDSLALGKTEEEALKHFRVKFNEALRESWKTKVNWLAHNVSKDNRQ
# Details: at 0.1 µM
# 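Further: values are mean percent inhibition of PI3K-delta, part of the GSK PKIS screen.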
row,Compound,inhibition [%]
1,ON=C1CCc2cc(-c3nc(C4CCNCC4)[nH]c3-c3ccncc3)ccc21,0.31
2,O=C1Nc2ccc(-c3cccnc3)cc2C1=Cc1cc(Br)c(O)c(Br)c1,-8.03
3,CCOc1nccc2c1nc(-c1nonc1N)n2CC,0.56
4,c1ccc(Cc2nc3ccc(Nc4ncnc5ccccc45)cc3[nH]2)cc1,1.66
5,O=C(Nc1ccc(Oc2ccc3[nH]c(NC(=O)c4ccco4)nc3c2)cc1)Nc1cc(C(F)(F)F)ccc1F,0.36
6,FC(F)(F)c1ccc(-c2nn3ncccc3c2-c2ccnc(Nc3ccc4c(c3)OCCO4)n2)cc1,1.63
7,COc1cc2ncnc(Nc3ccc(C)c(O)c3)c2cc1OC,1.27
8,c1ccc(Nc2ncc(-c3ccccc3)o2)cc1,1.87
9,Cc1ccc(NC(=O)CC2CC2)cc1-c1ccc(C(=O)NCC2CC2)cc1,0.9
10,OCc1ccc(-c2nc(-c3ccccn3)c(-c3ccc4c(c3)OCO4)[nH]2)cc1,1.52
11,Cc1ccc(Nc2ccnc(Nc3cccc(C(N)=O)c3)n2)cc1O,2.88
12,CN(c1ccc(NC(=O)Nc2ccc(OC(F)(F)F)cc2)cc1)c1ccnc(Nc2cccc(S(N)(=O)=O)c2)n1,1.08
13,CN(C)C(=O)O[C@@H]1CN[C@@H](C#Cc2cc3ncnc(Nc4ccc(OCc5cccc(F)c5)c(Cl)c4)c3s2)C1,3.66
14,NS(=O)(=O)c1ccc(Nc2cc(-c3cccc(O)c3)n[nH]2)cc1,2.48
15,Cc1ccc2c(-c3ccnc(Nc4cccc(C(F)(F)F)c4)n3)c(-c3ccccc3)nn2n1,0.26
16,COC(=O)Nc1nc2cc(Oc3ccc(NC(=O)Nc4cccc(Br)c4)cc3)ccc2[nH]1,1.03
17,N#Cc1c(NC(=O)c2ccccc2F)sc2c1CCCC2,1.85

row,Compound,inhibition [%]
1,CN(C)CCCn1c(-c2nonc2N)nc2cnccc21,1.95
2,NS(=O)(=O)c1ccc(-c2cc3ccncc3cc2OCc2ccccc2)cc1,1.97
3,NS(=O)(=O)c1cccc(-c2cc3ccncc3cc2OCc2ccccc2)c1,2.08
4,N#Cc1cccc(Nc2nccc(-c3cnn4ncccc34)n2)c1,3.45
5,COc1cccc(-n2nc(C)c3c(N/N=C(\C)c4ccncc4)ncnc32)c1,-1.39
6,Oc1cccc(-c2nc(-c3ccccc3)[nH]c2-c2ccncc2)c1,2.01
7,COc1cccc(-n2ncc3c(N/N=C/c4ccc(C)cc4)ncnc32)c1,1.43
8,COc1cccc(-n2ncc3c(N/N=C/c4ccc(S(C)(=O)=O)cc4)ncnc32)c1,1
9,NC(=O)c1sc(-n2cnc3ccccc32)cc1OCc1ccccc1Br,2.31
10,Cc1cc(O)cc(C)c1/C=C/c1cncc(C(=O)N(C)C)c1,1.59
11,COc1cc(/C=N/Nc2ncnc3c2cnn3C(C)C)ccc1O,20.9
12,NS(=O)(=O)c1ccc(N/N=C2\C(=O)Nc3ccc(Cl)cc32)cc1,0.01
13,Cc1cc(Cl)cc2c1NC(=O)C2=NNc1ccc(S(N)(=O)=O)cc1,0.72
14,NC(=O)c1cccc(Nc2nccc(Nc3cccc(F)c3)n2)c1,-1.45
15,COc1cc2ncn(-c3cc(OCc4ccccc4S(C)(=O)=O)c(C#N)s3)c2cc1OC,2.67
16,CCS(=O)(=O)c1ccc(OC)c(Nc2ncc(-c3cccc(OC)c3)o2)c1,3.48
17,CS(=O)(=O)Nc1cccc(-c2ccc3c(NC(=O)C4CC4)n[nH]c3c2)c1,1.13
